Source: PubChem BioAssay (NCATS)
Records with an inconclusive call do not appear. Values without a mark were called inactive. Active and inactive are the calls of the source. Calls follow the shape of the dose curve; as a rule, active = well fitted cell-killing curve with a large enough effect; inconclusive = small, poorly fitted or top-dose-only effect, or effect the other way; inactive = no such curve, though single readings can be large or run the other way.

Assay: Viability qHTS for spleen associated tyrosine kinase inhibitor (SYKi) drug resistant MV4-11 cells (AID 1963824); also: nearly all actives have a fitted effect of over 35% in size
How it was run: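 SYK inhibitor-resistant MV4-11 AML cells, 500 per well, added to predispensed compounds and incubated 72 hr at 37 C, 5% CO2. Viability measured by CellTiter-Glo luminescence after 10 min at room temperature.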
Potency is read from the fitted curve at half-maximal effect.

## CC1=CC(=O)CC(C)(CO[C@@H]2O[C@H](CO)[C@@H](O)[C@H](O)[C@H]2O)C1(O)/C=C/C(C)=C/C(=O)O (some centres undefined)
  Potency: inactive

## CC(C)(C)c1ccc(-c2nc3ccccc3[nH]2)cc1
  Potency: 3.99 µM (active)

## COc1cc(-c2nc(N[C@H](CO)Cc3ccccc3)ccc2C(=O)NCCOc2ccccc2)cc(OC)c1OC
  Potency: 25.9 µM (active)

## O=C(Nc1cc(C(F)(F)F)ccc1N1CCCCC1)c1ccncc1
  Potency: 14.6 µM (active)

## COC(=O)C#Cc1ccc([N+](=O)[O-])cc1
  Potency: 2.59 µM (active)

## CCC/C=C/C=C/C1CC(O)C2(O)C(=O)OCC12 (centres undefined)
  Potency: inactive

## C/C=C/C(O)C1OC(=O)CC1Nc1ccc(C(=O)O)cc1 (centres undefined)
  Potency: inactive

## CC(=O)OC1C(CO)OC(O[C@H]2[C@H](OC(=O)[C@]34CCC(C)(C)C[C@H]3C3=CCC5[C@@]6(C)CC[C@H](O[C@@H]7O[C@H](C(=O)O)[C@@H](O)[C@H](O[C@@H]8OC[C@@H](O)[C@H](O)[C@H]8O)[C@H]7O[C@@H]7O[C@H](CO)[C@H](O)[C@H](O)[C@H]7O)[C@@](C)(C=O)C6CC[C@@]5(C)[C@]3(C)C[C@H]4O)O[C@H](C)[C@H](OC3OC(C)C(OC4OCC(O)C(O)C4O)C(O)C3O)[C@@H]2O)C(O)C1O (some centres undefined)
  viability, % of control: 100% [at 9.25 µM]

## Nc1nc2ccc([N+](=O)[O-])cc2s1
  Potency: 27.3 µM (active)

## Cc1ccc(NS(=O)(=O)c2cc3c(cc2F)NC(=O)CC3)cc1Cl
  Potency: 16.4 µM (active)

## CC(C)COc1ccc(CNC(=O)N(Cc2ccc(F)cc2)C2CCN(C)CC2)cc1
  Potency: 13 µM (active)

## C/C=C/C1=CC2=C(CO1)C(=O)C(C)(O)C(OC(=O)c1c(C)cc(OC)cc1O)C2 (centres undefined)
  Potency: 4.04 µM (active)

## CN1CCN(C(=O)c2cc3cc(Cl)ccc3[nH]2)CC1
  Potency: 8.2 µM (active)

## CN(CCOc1ccc(-c2ccc3c(c2)OCO3)cc1C(C)(C)C)CC(=O)O
  Potency: 16.6 µM (active)

## Cc1noc(-c2ccc(-c3ccc(CC(=O)O)cc3)cc2)c1NC(=O)O[C@H](C)c1ccccc1Cl
  Potency: 20.6 µM (active)

## C[C@@H](Oc1cc(-n2cnc3ccc(OC4CCN(C)CC4)cc32)sc1C(N)=O)c1ccccc1C(F)(F)F
  Potency: 0.0092 µM (active)

## C=C(COC(=O)C(C)C)C1Oc2cc(C(C)=O)ccc2C1OC(=O)C(C)C (centres undefined)
  Potency: inactive

## CN(C)/C(N)=N/C(=N)N
  Potency: inactive

## O=C(Nc1ccc(-n2nc(C(F)(F)F)cc2C(F)(F)F)cc1)c1ccncc1F
  Potency: 10.3 µM (active)

## CC(C)[C@@](C)(O)[C@@H]1CN(c2nc(-c3[nH]nc4ncccc34)c(F)cc2Cl)CCN1
  Potency: 0.731 µM (active)

## C=CC(=O)Nc1cccc(Nc2nc(Nc3ccccc3)ncc2C)c1
  Potency: 0.651 µM (active)

## C[C@@H]1CC[C@]2(C(=O)O[C@@H]3O[C@H](CO)[C@@H](O)[C@H](O)[C@H]3O)CC[C@]3(C)C(=CCC4[C@@]5(C)C[C@@H](O)[C@H](O)[C@](C)(C(=O)O)C5CC[C@]43C)[C@@H]2[C@]1(C)O (some centres undefined)
  Potency: inactive

## Cc1cc(Nc2nc(-c3ccccc3)nc3ccccc23)n[nH]1
  Potency: 0.366 µM (active)

## CNc1nc(Nc2ccc(C(=O)N3CCOCC3)cc2OC)nc2[nH]cc(Cl)c12
  Potency: 6.51 µM (active)

## CC1CCC2C(C(=O)O)=CC3(O)CC(C)(C)CC123 (centres undefined)
  Potency: inactive

## Cc1ccc(F)cc1S(=O)(=O)N[C@@H]1CCN(Cc2ccc(OC(C)C)cc2)C1
  Potency: 18.4 µM (active)

## O=C(O)CNC(=O)c1ccccc1I
  Potency: inactive

## COc1cc(N2CCN(C)CC2)ccc1Nc1ncc2c(n1)N(C)c1ccccc1C(=O)N2
  Potency: 13.2 µM (active)

## Cc1nc(Nc2n[nH]c3c2CN(C(=O)NC(CN(C)C)c2ccccc2)C3(C)C)c2sccc2n1 (centres undefined)
  Potency: 0.0164 µM (active)

## CC1C(OC(=O)c2ccccc2)C(O)C2C(C(=O)O)=COC(OC3OC(CO)C(O)C(O)C3O)C12 (centres undefined)
  Potency: inactive

## Cc1cc(Nc2ncnc3ccc(NC4=NC(C)(C)CO4)cc23)ccc1Oc1ccn2ncnc2c1
  Potency: 16.4 µM (active)

## CS(=O)(=O)c1ccc([C@H](CC2CCCC2)C(=O)Nc2nccs2)cc1
  Potency: 13 µM (active)

## CCOc1ccc(Cc2nccc3cc(OCC)c(OCC)cc23)cc1OCC
  Potency: 0.15 µM (active)

## CC1CCN(C(c2ccc(F)cc2)c2ccc(C(C)C(=O)O)cc2-c2ccc(C(F)(F)F)cc2)CC1 (centres undefined)
  Potency: 6.51 µM (active)
